The full list was thinned out, with hits kept by preference.
DT40 TDP1 no CPT = qHTS for Inhibitors of human tyrosyl-DNA phosphodiesterase 1 (TDP1): qHTS in cells in absence of CPT; hit rate 15% among 420,000; DT40 Tdp1-/- hTDP1 cells, no CPT, ATP luminescence, 48 h; AID 686978, 2013; Potency, µM (highest dose often 46.2 µM), for inactives: at the top dose activity change, negative = growth inhibition, most hits filed as inhibitors; also: potency is read from the fitted curve at half-maximal effect; nearly all actives have a fitted effect of over 55% in size
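DT40 Tdp1-/-;hTDP1 cells, no CPT (DMSO vehicle only), 400 cells/well; compounds pin-transferred; ≥48 hr, 37 °C; CellTiter-Glo 30 min RT dark, luminescence read.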
HT1080 IDH1KD tx = qHTS for induction of synthetic lethality in tumor cells producing 2HG: qHTS for the HT-1080-IDH1KD cell line; HT-1080 IDH1 knockdown viability, ATP luminescence, 48 h; Potency, µM (titrated, usually from 46.1 µM), for inactives: at the top dose activity, negative = toxicity, actives largely listed as cytotoxic; hit rate 2% among 360,000;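 also: potency is read from the fitted curve at half-maximal effect; 0% = DMSO wells and -100% = cell-free medium wells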
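Viability of IDH1-knockdown HT-1080 fibrosarcoma cells was assessed by CellTiter-Glo after 48 h at 37 °C with titrated compound; concentration-effect curves were classified by fit quality and response size.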
12-LOX inh = Primary qHTS assay for inhibitors of human arachidonate 12S-lipoxygenase (ALOX12): Round 2; purified 12hLO, xylenol orange hydroperoxide absorbance; Polyunsaturated fatty acid lipoxygenase ALOX12 (Homo sapiens), P18054; hit rate 1.1% among 580,000; Potency, µM (highest dose often 108 µM), for inactives: at the highest dose activity change, negative = inhibition, usual class: inhibitors; also: potency is read from the fitted curve at half-maximal effect
Target sequence (P18054 whole entry, looked up): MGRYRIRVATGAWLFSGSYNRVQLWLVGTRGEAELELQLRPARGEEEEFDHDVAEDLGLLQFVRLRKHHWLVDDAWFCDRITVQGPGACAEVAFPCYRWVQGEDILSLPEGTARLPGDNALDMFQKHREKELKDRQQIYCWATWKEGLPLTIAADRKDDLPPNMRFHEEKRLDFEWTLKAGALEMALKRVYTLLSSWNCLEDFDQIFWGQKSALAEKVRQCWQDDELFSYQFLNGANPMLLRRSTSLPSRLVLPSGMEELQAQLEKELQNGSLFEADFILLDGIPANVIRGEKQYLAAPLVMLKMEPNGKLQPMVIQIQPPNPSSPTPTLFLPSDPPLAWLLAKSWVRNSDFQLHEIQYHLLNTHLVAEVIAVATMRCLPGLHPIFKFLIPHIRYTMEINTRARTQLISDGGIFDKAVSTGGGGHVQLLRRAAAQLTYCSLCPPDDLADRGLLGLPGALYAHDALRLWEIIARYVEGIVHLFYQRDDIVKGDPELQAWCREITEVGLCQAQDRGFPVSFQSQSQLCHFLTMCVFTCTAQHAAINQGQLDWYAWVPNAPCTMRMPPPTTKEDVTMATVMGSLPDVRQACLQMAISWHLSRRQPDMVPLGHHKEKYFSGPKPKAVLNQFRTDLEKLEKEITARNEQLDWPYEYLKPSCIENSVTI
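Purified human 12hLO at 150 nM in 25 mM Hepes, 0.01% Triton X-100, pH 7.0, preincubated 15 min at room temperature with compound. Reaction started with 40 uM arachidonic acid, 30 min at room temperature. Hydroperoxide measured by Fe-xylenol orange, 573/405 nm absorbance ratio.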
HT1080NT lethal = qHTS for induction of synthetic lethality in tumor cells producing 2HG: qHTS for the HT-1080-NT fibrosarcoma cell line. HT-1080-NT fibrosarcoma viability, CellTiter-Glo ATP luminescence, 48 h. Potency, µM (series often up to 46.1 µM), without a hit: at the highest dose activity, negative = less viability, usual class: cytotoxic. hit rate 1.6% among 360,000. AID 686970, 2013;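 also: NT is the 2HG producing partner of a matched IDH1 knockdown line; potency is read from the fitted curve at half-maximal effect; 0% = DMSO-treated cells and -100% = media-only wells without cells; nearly all actives have a fitted effect of over 55% in size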
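Toxicity toward the 2HG-producing NT line was scored as %Activity, normalised to DMSO and no-cell wells, from CellTiter-Glo luminescence after 48 hours' treatment.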
DT40 TDP1 CPT = qHTS for Inhibitors of human tyrosyl-DNA phosphodiesterase 1 (TDP1): qHTS in cells in presence of CPT. chicken DT40 Tdp1-/-;hTDP1 cells + 20 nM CPT, ATP luminescence, 48 h. Potency, µM (doses to about 46.2 µM), inactives show at the highest dose activity change, negative = growth inhibition, most hits filed as inhibitors. hit rate 12% among 420,000; also: potency is read from the fitted curve at half-maximal effect; nearly all actives have a fitted effect of over 55% in size
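Chicken DT40 Tdp1-/- cells complemented with human TDP1, 400 cells/well, exposed to compounds plus 20 nM camptothecin for at least 48 h at 37 C; viability read as ATP content by CellTiter-Glo luminescence.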
IL1B secr inh = qHTS for Inhibitors of Inflammasome Signaling: IL-1-beta AlphaLISA Primary Screen | hit rate 4.7% among 360,000 | AID 743279, 2014 | THP-1 LPS/ATP IL-1B secretion, AlphaLISA, 16 h; active compounds read low | activity change, % at 57.5 µM; in the data active = activity change below about -50%; inconclusive = mostly about -30% to -49%
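THP-1 cells pretreated 1 hr with compounds (up to 57.5 uM final), then stimulated with LPS (250 ng/mL final) plus ATP (1.25 mM final); secreted IL-1B measured by AlphaLISA after 16 hr, decreased signal indicating inhibition.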
An asterisk follows results filed as active; ? = inconclusive; nt = no result given; [ ] = dose if it differs, or a comment. Unless noted, calls follow the shape of the dose curve; as a rule, active = well fitted curve in the direction sought with a large enough effect; inconclusive = small, poorly fitted or top-dose-only effect, or another doubt; inactive = no such curve, though single readings can be large; an effect the other way counts as inactive or inconclusive. Unless noted, % is scaled to controls: 0 for no effect and ±100 for the full control effect.

SMILES	DT40 TDP1 no CPT	HT1080 IDH1KD tx	12-LOX inh	HT1080NT lethal	DT40 TDP1 CPT	IL1B secr inh
COc1ccc(C(=O)OCCc2sc[n+](CC(=O)c3ccccc3)c2C)cc1	?	-18%	?	-21%	?	-55*
CC(=O)NC1CCCc2c1[nH]c1ccc(Cl)cc21 (stereo not drawn)	nt	nt	7%	nt	nt	nt
Cc1c(C(=O)Nc2ccc(F)cc2F)sc2nc3n(c(=O)c12)N=C(c1ccccc1)CS3	?	nt	-14%	nt	15µM*	nt
CN1CCC2(CC1)Nc1nc(SCc3ccc(Cl)cc3)nn1C1=C2CN(C)CC1	23µM*	21µM*	11%	26µM*	?	-62*
Cc1ccc(S(=O)(=O)N(C)C)cc1NC(=O)C1CCCN(C(=O)c2ccc(Cl)cc2)C1 (stereo not drawn)	?	-6%	13%	-7%	?	11
Clc1ccc(/C=N/NC(=Nc2ccccc2)c2ccccn2)c(Cl)c1	29µM*	-4%	138%	9%	?	-7
C=C(C)CNC(=S)NNC(=O)CCn1c2ccc(Cl)cc2c2cc(Cl)ccc21	?	?	32µM*	?	?	-100*
COc1ccc(NC(=S)NC(NC(=O)c2ccc(Cl)cc2Cl)C(Cl)(Cl)Cl)c([N+](=O)[O-])c1 (stereo not drawn)	?	14%[9.24 µM]	?	?	?	-95*
CCOc1ccccc1Nc1ncnc2c1c(-c1ccccc1)cn2-c1ccc(OC)cc1	?	nt	-2%	nt	?	nt
Cc1ccc(C(=O)CC(=O)c2ccccc2C)c(O)c1	2.3µM*	?	52%	?	2.6µM*	67
Cc1c(C(=O)N2CCCC2)c(S(=O)(=O)Nc2ccccc2Cl)c(C)n1C	17%	0%	-3%	-1%	2%	0
Cc1cccc(NC(=O)CSc2c3c(nc4ccccc24)CCC3)n1	?	?	1%	?	?	-6
CC(=O)c1ccc(O)cc1	nt	nt	-6%	nt	nt	nt
Cc1cc(C)cc(Oc2nc(-c3ccccc3)cc(C)c2S(C)(=O)=O)c1	?	?	161%	?	?	-8
COc1ccc(/C=C/C(=O)Oc2ccc(Cl)cc2Cl)cc1	nt	nt	15%	nt	nt	nt
Cc1cccc(NC(=O)c2nc[nH]c2C(=O)NCCCCCCNC(=O)c2[nH]cnc2C(=O)Nc2cccc(C)c2)c1	23µM*	19%	14%	19%	12µM*	1
N=C1S/C(=C\c2cccc3ccccc23)C(=O)N1c1ccc(F)cc1	3.7µM*	-28%	-10%	?	5.2µM*	-25
CNC(=O)NC(=O)C(C)NC(C)c1ccc(Cl)cc1 (stereo not drawn)	nt	nt	-13%	nt	nt	nt
CCN(CC)c1cc(C)c2cc(NC(=O)c3cccs3)ccc2n1	23µM*	-1%	4%	?	16µM*	nt
CCOc1ccc(N(CC(=O)NCCSCc2ccccc2)S(C)(=O)=O)cc1	5.8µM*	-3%	0%	-5%	1.8µM*	12
COc1ccc(NC(=O)c2ccccc2NS(=O)(=O)c2ccc3c(c2)OCCCO3)cc1	nt	nt	35%	nt	nt	nt
O=C(NCc1ccncc1)c1c(OCC2CC2)cc(=O)n2c1CCCCC2	nt	nt	41%	nt	nt	nt
O=C1NC2(CCN(C(=O)Cc3ccccc3)CC2)Oc2ccccc21	nt	nt	16%[176 µM]	nt	nt	nt
CN(C)c1ccc(CN2CCC3(CC2)CC(=O)Nc2ccccc2O3)cc1	nt	nt	5%[6.33 µM]	nt	nt	nt
O=C(c1ccco1)N1CCN(Cc2c(Cl)cccc2Cl)CC1	9.2µM*	-13%	3%	-2%	?	0
SMILES	DT40 TDP1 no CPT	HT1080 IDH1KD tx	12-LOX inh	HT1080NT lethal	DT40 TDP1 CPT	IL1B secr inh
c1ccc(CN2CCC(Oc3nccnc3N3CCc4ccccc43)C2)nc1 (stereo not drawn)	nt	nt	45%	nt	nt	nt
O=C(Cn1sc2ccccc2c1=O)Nc1ccc(Br)cc1	2.3µM*	?	?	?	2.3µM*	-98*
Cc1cc(C)cc(OCC(=O)N2N=C(c3cccnc3)CC2(O)C(F)(F)F)c1 (stereo not drawn)	?	-22%	-11%	-14%	?	12
NC(=S)N/N=C/c1ccc(-c2cccc([N+](=O)[O-])c2)o1	3.7µM*	3%	?	-2%	5.2µM*	-5
C=C1CCN([C@@H](CC(C)C)C(=O)NN2CCOCC2)S(=O)(=O)c2ccccc21	17%	9%	4%	2%	3%	-15
CN1C(=O)c2cccn2CC1CNC(=O)CCc1c[nH]c2ccccc12 (stereo not drawn)	nt	nt	45%	nt	nt	nt
[O-][n+]1cccc2c(Br)cc(Br)c(O)c21	?	-7%	-22%	-6%	?	-62*
Cc1nnc(N2CCCC(C(=O)NCCc3ccccc3)C2)c2nn(-c3ccccc3)c(C)c12 (stereo not drawn)	18µM*	nt	19%	nt	?	nt
CCOc1cc(C#N)c(NC(=O)c2cccnc2)cc1OCC	1.8µM*	5.2µM*	9%	?	1.3µM*	49
O=C(CSc1nnnn1C1CC1)Nc1ccc(CN2CCCC2)cc1	nt	nt	10%	nt	nt	nt
Cc1cccc(C(=O)Nc2c(C(=O)NCc3ccc(Cl)cc3)sc3nc(C)cc(C)c23)c1	26µM*	nt	-16%	nt	16µM*	nt
COc1ccc(OC)c(S(=O)(=O)NCC(c2ccco2)N2CCc3ccccc32)c1 (stereo not drawn)	?	-13%	40µM*	-5%	?	-1
CSc1cccc(NC(=O)O[C@@H]2CC[C@]3(C)C(CC[C@@H](O)[C@H]3CC(=O)NCc3ccccc3)[C@]2(C)CO)c1 (stereo partly drawn)	nt	nt	23%	nt	nt	nt
CCO[C@H]1OC(C(=O)NCc2nc3ccccc3[nH]2)=C[C@@H](C2CCCCC2)[C@@H]1CCCO	15µM*	-9%	0%	-14%	13µM*	?
Cc1ccc2nc(-c3ccc(C)o3)c(Nc3ccc(F)cc3)n2c1	?	19%	nt	19%	2%	nt
c1ccc(C2=Nc3ccccc3NC(c3ccccc3)C2)cc1 (stereo not drawn)	15µM*	-23%	3%	4%	?	-16
COc1cc2ncnc(NCc3cccc(F)c3F)c2cc1OC	?	5%	5%	-6%	?	12
O=C(CCC[C@H]1NC[C@@H]2C[C@H]1CN(Cc1ccccc1)C2)N1CCN(C2CCCC2)CC1	nt	nt	-15%	nt	nt	nt
